{"source": "PubChem BioAssay (NCATS)", "note": "Inconclusive results are not listed. Entries that show only a call come without a potency. Values without a mark were called inactive. Calls of active or inactive are those of the source. Calls come from the whole dose curve; as a rule, active = well fitted inhibition curve with a large enough effect; inconclusive = small, poorly fitted or top-dose-only effect; inactive = flat fitted curve, though single readings scatter.", "data": [{"molecular_target": "Aldehyde dehydrogenase, mitochondrial (Homo sapiens) (UniProt P05091)", "experiment": "qHTS for Inhibitors of the Aldehyde Dehydrogenase Family (ALDH2) Primary screen (AID 2061308); note: nearly all actives have a fitted effect of over 55% in size", "conditions": "ALDH2 enzyme inhibition qHTS, 1536-well; series mostly up to 56 µM", "values": [{"compound": "CN1[C@H]2C[C@H](OC(=O)[C@H](CO)c3ccccc3)C[C@@H]1[C@@H](O)C2", "Potency": "inactive"}, {"compound": "C=C1C2(C)CC3C(C)(O)C4=CC(=O)OC(C)(C)C4=CCC3(C)C13C(=O)OC(C)C3(O)C2=O", "note": "(centres undefined)", "Potency": "inactive"}, {"compound": "COc1cc(O)c2c(c1)/C=C/C[C@@H](O)[C@@H](O)C(=O)CCC[C@H](C)OC2=O", "Potency": "inactive"}, {"compound": "C=C[C@H]1CN2CCC1C[C@H]2[C@H](O)c1ccnc2ccccc12", "note": "(some centres undefined)", "Potency": "inactive"}, {"compound": "CC1=CC2/C=C(\\C)CCC(O)C3OC(C)(C)OC3CC(=O)OC23C(=O)NC(CC(C)C)C3C1C", "note": "(centres undefined)", "Potency": "inactive"}, {"compound": "C=C[C@H]1CN2CC[C@H]1C[C@@H]2[C@@H](O)c1ccnc2ccccc12", "Potency": "inactive"}, {"compound": "C[C@]12CC[C@H](O[C@@H]3O[C@H](CO)[C@@H](O)[C@H](O)[C@H]3O)CC1CC[C@@H]1C2CC[C@]2(C)[C@@H](C3=CC(=O)OC3)CC[C@]12O", "note": "(some centres undefined)", "Potency": "inactive"}, {"compound": "OCc1nnc2n1-c1ccc(Cl)cc1C(c1ccccc1Cl)=NC2", "Potency": "inactive"}, {"compound": "COC1C=CC23c4cc5c(cc4COC2(O)CN(C)C3C1)OCO5", "note": "(centres undefined)", "Potency": "inactive"}, {"compound": "C=C(C)[C@@]12O[C@@H]1[C@@]1(C)C(=C[C@H]2O)CC[C@@H](O)[C@@H]1C", "Potency": "inactive"}, {"compound": "Cc1cccc(NC(=O)c2ccc(C(F)(F)F)cc2C(=O)O)n1", "Potency": "inactive"}, {"compound": "CC1=CC2(O)/C=C/C(C)(O)C(O)C(O)/C=C/C(=O)OC23C(=O)NC(CC(C)C)C3C1C", "note": "(centres undefined)", "Potency": "inactive"}, {"compound": "O=C(N[C@H]1CN2CCC1CC2)c1cc2cccc(Cl)c2s1", "Potency": "inactive"}, {"compound": "CC(=O)OC[C@]12C[C@H](O)C(C)=C[C@H]1O[C@@H]1[C@H](O)[C@@H](O)[C@@]2(C)[C@]12CO2", "Potency": "inactive"}, {"compound": "CC1=C[C@H]2O[C@@H]3[C@H](O)[C@@H](O)[C@](C)([C@@]2(CO)C[C@@H]1O)[C@]31CO1", "Potency": "inactive"}, {"compound": "C=C(CO)C(=O)O[C@H]1C/C(C)=C/CC/C(CO)=C/[C@H]2OC(=O)C(=C)[C@H]12", "Potency": "inactive"}, {"compound": "COCC(C(=O)OC1CC2CCC(C1)N2C)c1ccccc1", "note": "(centres undefined)", "Potency": "inactive"}, {"compound": "CCCC[N+]1(C)[C@@H]2CC(OC(=O)[C@H](CO)c3ccccc3)C[C@H]1[C@@H]1O[C@@H]12", "note": "(some centres undefined)", "Potency": "inactive"}, {"compound": "Oc1ccc2c3c1O[C@H]1[C@H](N(CCCl)CCCl)CC[C@@]4(O)[C@@H](C2)N(CC2CC2)CC[C@]314", "activity change, negative = inhibition": "-5.73% [at 11.2 µM]"}, {"compound": "CC12CCC3C(CCC4(O)CC(O)CCC34C=O)C1(O)CCC2C1=CC(=O)OC1", "note": "(centres undefined)", "Potency": "inactive"}, {"compound": "C/C=C(\\C)C(=O)OC1CC2C(CC=C3CC(OC4CC(OC)C(OC5CC(OC)C(OC6CC(OC)C(OC7CC(OC)C(O)C(C)O7)C(C)O6)C(C)O5)C(C)O4)CCC32C)C2(O)CCC(C(C)=O)C12C", "note": "(centres undefined)", "Potency": "inactive"}, {"compound": "Fc1cc(F)c2c(c1)[C@H]1C=CC[C@H]1C(c1cccnc1)N2", "note": "(some centres undefined)", "Potency": "inactive"}, {"compound": "C/C=C(\\C)C(=O)OC1C(C)OC(OC2C(C)OC(OC3CCC4(C)C(=CCC5C4CCC4(C)C(C(C)OC6OC(COC7OC(CO)C(O)C(O)C7O)C(O)C(O)C6O)CCC54O)C3)CC2OC)C(O)C1OC", "note": "(centres undefined)", "Potency": "inactive"}, {"compound": "CCOC(=O)c1ncn2c1CN(C)C(=O)c1c(I)cccc1-2", "Potency": "inactive"}, {"compound": "O=C1Nc2ccc3ncsc3c2/C1=C/c1cnc[nH]1", "Potency": "inactive"}, {"compound": "CC(C)C1(OO)C=C2C(=O)CC3C(C)(C(=O)O)CCCC3(C)C2CC1", "note": "(centres undefined)", "Potency": "inactive"}, {"compound": "CCCN(CCC)CCc1ccc(OC)c(OCCc2ccccc2)c1", "Potency": "inactive"}, {"compound": "CCOC(=O)c1ccnc2cc(C(OCCN3CCCCC3)c3ccccc3Cl)sc12", "note": "(centres undefined)", "Potency": "inactive"}, {"compound": "C[C@H]1CCC[C@H](O)CCC/C=C/c2cc(O)cc(O)c2C(=O)O1", "Potency": "inactive"}, {"compound": "CN1CCc2cc3c(cc2C1C1OC(=O)c2c1ccc1c2OCO1)OCO3", "note": "(centres undefined)", "Potency": "inactive"}, {"compound": "CN1C(=O)N(c2ccc(C#N)c(C(F)(F)F)c2)C(=O)[C@]1(CO)c1ccccc1", "Potency": "inactive"}, {"compound": "COc1ccc2c3c([nH]c2c1)C(C=C(C)C)N1C(=O)C2CCCN2C(=O)C1C3", "note": "(centres undefined)", "Potency": "inactive"}, {"compound": "C[C@]12CC[C@H](O[C@@H]3O[C@H](CO)[C@@H](O)[C@H](O)[C@H]3O[C@@H]3O[C@H](CO)[C@@H](O)[C@H](O)[C@H]3O)CC1=CC[C@@H]1[C@@H]2CC[C@]2(C)[C@@H](C3=CC(=O)OC3)CC[C@]12O", "Potency": "inactive"}, {"compound": "CCC1CN2CCc3cc(OC)c(OC)cc3C2CC1CC1=NCCc2cc(O)c(OC)cc21", "note": "(centres undefined)", "Potency": "inactive"}, {"compound": "C[C@]12CC[C@@H](O)C[C@H]1CC[C@@H]1[C@@H]2CC[C@]2(C)C(=O)CC[C@@H]12", "Potency": "inactive"}, {"compound": "CC(C)(C)[C@]1(O)C[C@@H]2OC(=O)C[C@@]23C(=O)O[C@@H]2OC(=O)[C@@H](O)[C@]213", "Potency": "inactive"}, {"compound": "CC1CCCC(O)CC(=O)Cc2cc(O)cc(O)c2C(=O)O1", "note": "(centres undefined)", "Potency": "inactive"}, {"compound": "CC1=C[C@H]2O[C@@H]3C[C@H]4OC(=O)/C=C/C=C/C(=O)OCC/C(C)=C/C(=O)OC[C@@]2(CC1)[C@]4(C)[C@]31CO1", "Potency": "inactive"}, {"compound": "CC12CCC3C(C1)c1c(cc(O)c(C(=O)c4ccccc4)c1OC3(C)C)O2", "note": "(centres undefined)", "Potency": "inactive"}]}]}
